# Source: PubChem (National Center for Advancing Translational Sciences (NCATS))
# WRN helicase inh: WRN helicase (human) inhibition; Q14191; WRN helicase unwinding, fluorescent forked duplex, kinetic; Potency, µM (series often up to 114 µM), usual class: inhibitors; 360,000 tested, 0.46% active; further: nearly all actives have a fitted effect of over 55% in size
#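 Kinetic red-fluorescence monitoring (525/598 nm) tracks WRN helicase activity after 100 nM fluorophore-quencher forked duplex and 2 mM ATP are added to 20 nM enzyme pretreated 15 min at room temperature with compound.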
# Pol iota inh: DNA polymerase iota (human) inhibition; Q9UNA4; Potency, µM (series often up to 115 µM), hits mostly inhibitors; Pol iota fluorescent replication assay, 10 min; 390,000 tested, 1% active; AID 588590
#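 Pol iota at 10 nM preincubated 15 min with compounds at room temperature; reaction started with fluorescent substrate, 50 nM final. Fluorescence read kinetically at 0 and 10 min; buffer-only wells as negative control.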
# FEN1 inhibitor: blocks human flap endonuclease 1 | Recombinant FEN1 flap cleavage, fluorescence, 15 min | 390,000 tested, 0.35% active | Potency, µM (titrated, usually from 114 µM), most hits filed as inhibitors; further: nearly all actives have a fitted effect of over 65% in size
#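 Reaction started by adding substrate (50 nM final) to 10 nM enzyme after 15 min room-temperature compound preincubation. Reads at 0 and 15 min, with data normalized and fitted to a four-parameter Hill equation.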
# Pol kappa inh-1: DNA polymerase kappa (human) inhibition; Q9UBT6; purified Pol kappa, fluorescent DNA synthesis assay, 10 min; Potency, µM (series often up to 107 µM), hits mostly inhibitors; 400,000 tested, 0.53% active
# Target sequence (Q9UBT6 whole entry, looked up): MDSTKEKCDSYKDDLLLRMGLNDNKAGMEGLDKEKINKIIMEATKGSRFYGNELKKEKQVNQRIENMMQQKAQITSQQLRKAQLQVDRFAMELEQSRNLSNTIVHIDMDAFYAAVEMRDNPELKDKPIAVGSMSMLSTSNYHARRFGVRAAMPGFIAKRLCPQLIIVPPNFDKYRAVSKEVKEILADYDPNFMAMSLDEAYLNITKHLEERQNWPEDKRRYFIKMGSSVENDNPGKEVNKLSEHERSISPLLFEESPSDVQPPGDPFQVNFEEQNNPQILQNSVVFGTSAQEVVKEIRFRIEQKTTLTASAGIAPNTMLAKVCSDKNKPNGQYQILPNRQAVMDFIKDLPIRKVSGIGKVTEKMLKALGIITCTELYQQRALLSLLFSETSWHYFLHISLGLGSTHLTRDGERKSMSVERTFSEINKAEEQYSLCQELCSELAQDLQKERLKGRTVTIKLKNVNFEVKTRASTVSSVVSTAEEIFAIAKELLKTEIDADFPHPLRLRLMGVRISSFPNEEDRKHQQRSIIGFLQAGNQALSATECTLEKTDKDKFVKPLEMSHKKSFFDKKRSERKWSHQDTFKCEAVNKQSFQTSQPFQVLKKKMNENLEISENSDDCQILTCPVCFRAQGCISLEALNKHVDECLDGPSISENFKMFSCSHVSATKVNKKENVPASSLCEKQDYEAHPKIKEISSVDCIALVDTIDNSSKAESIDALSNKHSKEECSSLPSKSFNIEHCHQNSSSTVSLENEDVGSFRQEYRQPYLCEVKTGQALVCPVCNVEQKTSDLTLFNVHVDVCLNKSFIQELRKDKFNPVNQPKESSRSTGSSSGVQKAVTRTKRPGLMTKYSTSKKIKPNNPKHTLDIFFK
#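 Inhibition of 10 nM Pol kappa is measured by a fluorescent read-out at 0 and 10 min following addition of 50 nM substrate (final), with a 15-min room-temperature compound preincubation.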
# POLB inh: DNA polymerase beta (human) inhibition; Pol beta primer extension/strand displacement, fluorescence kinetic; Potency, µM (doses to about 114 µM), usual class: inhibitors; 340,000 tested, 1.3% active; AID 485314; P06746
#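 Enzyme-only controls used 10 nM Pol beta; buffer lacking enzyme served as negative control. Compound preincubated 15 min, then 50 nM substrate added; 0 and 10 min reads at room temperature.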
# Pol eta inh-1: DNA polymerase eta (human) inhibition; Potency, µM (series often up to 114 µM), hits mostly inhibitors; Q9Y253; recombinant Pol eta, fluorescent DNA replication assay; 390,000 tested, 1.2% active
#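 Pol eta (10 nM) was preincubated with compounds for 15 min at room temperature, after which fluorescent replication substrate (50 nM final) was added to start the reaction. Fluorescence was read kinetically at 0 and 10 min.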
# PGK validate: blocks T. brucei phosphoglycerate kinase; TbPGK coupled GAPDH assay, Kinase-Glo luminescence; Potency, µM (highest dose often 57.5 µM), usual class: inhibitors; 500 tested, 79% active; shares compounds with Pol kappa inh-1; further: nearly all actives have a fitted effect of over 65% in size
# POLI cherry-pick: Confirm cherry-picked inhibitors of human polymerase iota; 1,500 tested, 77% active; shares compounds with Pol kappa inh-1; Pol iota primer extension, TAMRA/BHQ fluorescence; Potency, µM, hits mostly inhibitors
# Pol kappa inh-2: confirmation of human DNA polymerase kappa inhibitors; shares compounds with Pol eta inh-1; purified Pol-kappa, fluorescent strand-displacement substrate; Potency, µM, hits mostly inhibitors; 920 tested, 76% active
# Pol eta inh-2: confirmation of human DNA polymerase eta inhibitors | Potency, µM, hits mostly inhibitors | shares compounds with Pol eta inh-1 | Pol eta primer extension, TAMRA/BHQ fluorescence, 10 min | 2,600 tested, 64% active | AID 720502
# Numbers stand for hits; i = inactive; ? = inconclusive; nt = no result given; [ ] = dose if it differs, or a comment. Most compounds without a hit are left out; they make up all but 2.4% or so of the library. The call rests on the fitted dose curve; in most records, active means well fitted curve in the direction sought with a large enough effect; inconclusive means small, poorly fitted or top-dose-only effect, or another doubt; inactive means no such curve, though single readings can be large; an effect the other way counts as inactive or inconclusive.
SMILES,WRN helicase inh,Pol iota inh,FEN1 inhibitor,Pol kappa inh-1,POLB inh,Pol eta inh-1,POLI cherry-pick,Pol eta inh-2,others
COc1cc(OC)c(OC)cc1/C=C1\Oc2cc(OCC(=O)N3Cc4ccccc4C[C@H]3C(=O)O)ccc2C1=O,?,?,?,79µM,?,22µM,27,21,
CCN1C(=O)c2ccccc2Sc2ccc(NC(=O)Nc3cccc([N+](=O)[O-])c3C)cc21,nt,i,i,i,i,i,nt,nt,
O=C(N/N=C/c1cccn1-c1cccc(C(=O)O)c1)Nc1ccccc1,i[11.6 µM],?,i,79µM,28µM,7.9µM,75,60,
CCOC(=O)C1=C(C)N=c2s/c(=C/c3cccc([N+](=O)[O-])c3O)c(=O)n2C1c1ccc(OC)cc1OC (centres undefined),i[11.6 µM],?,i,i,i,50µM,75,76,
COc1ccc(C(=O)NCc2ccc3c(c2)cc(C)n3C)cc1OC,i,?,i,i,i,i,nt,nt,
COc1ccc2c(c1)c(=O)oc1c(C)c(OCc3cc(C(=O)O)oc3C)ccc12,50µM,35µM,?,79µM,35µM,14µM,?,?,
O=C(COC(=O)c1ccco1)NCc1ccco1,i,i,i,i,i,i,nt,nt,
COc1ccc(C(=O)N2C(=S)NC(=O)/C2=C\c2ccc(C)cc2)cc1,50µM,?,?,?,50µM,?,75,?,
Cc1ccc(C(=O)O)cc1N1C(=O)c2cccc3c([N+](=O)[O-])ccc(c23)C1=O,?,16µM,?,40µM,18µM,10µM,27,30,Pol kappa inh-2=6.7
Cc1csc(NC(=O)CSc2sc3c(O)cc(=O)[nH]c3c2C#N)n1,39.8µM,7.94µM,50.1µM,28.2µM,44.7µM,17.8µM,nt,?,Pol kappa inh-2=?
COc1ccc(C(=O)N2CCC3(CCCN(c4cccc(-c5ccccc5)c4)C3)CC2)cc1,nt,nt,nt,i,nt,nt,nt,nt,
Cc1ccc(C(=O)OCC(=O)NCc2ccco2)s1,?,28µM,i,79µM,22µM,22µM,42,67,
O=C(NCc1ccccc1)[C@]1(C(F)(F)F)C[C@H](CCC2CCCCC2)CCCO1,nt,i,i,i,nt,nt,nt,nt,
O=C1NC(=S)S/C1=C\C=C\c1ccc([N+](=O)[O-])o1,40µM,2.2µM,32µM,10µM,?,2.2µM,2.7,4.8,PGK validate=2.6µM;Pol kappa inh-2=4.7
CC(C)C[C@H](NC(=O)[C@H](CCCCN)NC(=O)CNC(=O)[C@H](CC(C)C)NC(=O)[C@@H](N)C(C)C)C(=O)N[C@@H](CO)C(=O)N[C@@H](CCC(N)=O)C(=O)N[C@@H](CCC(=O)O)C(=O)N[C@@H](CC(C)C)C(=O)N[C@@H](Cc1cnc[nH]1)C(=O)N[C@@H](CCCCN)C(=O)N[C@@H](CC(C)C)C(=O)N[C@@H](CCC(N)=O)C(=O)N[C@H](C(=O)N[C@@H](Cc1ccc(O)cc1)C(=O)N1CCC[C@H]1C(=O)N[C@@H](CCCNC(=N)N)C(=O)N[C@H](C(=O)N[C@@H](CC(N)=O)C(=O)N[C@H](C(=O)NCC(=O)N[C@@H](CO)C(=O)NCC(=O)N[C@H](C(=O)N1CCC[C@H]1C(N)=O)[C@@H](C)O)[C@@H](C)O)[C@@H](C)O)[C@@H](C)O,nt,nt,nt,i,nt,nt,nt,nt,
Cc1c(CC(=O)O)c(=O)oc2c(C)c3occ(-c4ccc(Br)cc4)c3cc12,i[11.6 µM],i,?,i,22µM,?,42,76,
Cc1ccc(OCCOCCn2c(-c3ccc(Cl)cc3)nc3ccccc3c2=O)cc1,nt,i,i,i,i,i,nt,nt,
CCOC(=O)c1ccc(N/N=C/c2cc(Br)cc([N+](=O)[O-])c2O)cc1,i[11.6 µM],i,i,i,i,25µM,67,?,
Cc1ccc(C(=O)NNC(=O)CSc2nnc3c(n2)[nH]c2ccc(F)cc23)cc1,i,i,i,i,5µM,79µM,19,?,Pol kappa inh-2=19
C=C(C)C(=O)Nc1ccc2c(c1)OCCOCCOCCO2,?,?,?,79µM,10µM,22µM,nt,19,PGK validate=?
CN1C(=O)/C(=C/c2ccc(C(=O)Nc3ccc(O)cc3C(=O)O)cc2)SC1=S,i,?,?,i,?,22µM,75,43,
CC(OC(=O)c1cccc(O)c1)C(=O)N(C)Cc1ccccc1 (centres undefined),i,i,i,i,nt,i,nt,nt,
COC(=O)c1cc(N=Nc2c(C)[nH]c3ccccc23)cc(C(=O)OC)c1,i,i,i,i,i,i,nt,nt,
CCOc1ccccc1CNC(=O)C1CCN(c2nnc(-n3c(C)ccc3C)s2)CC1,nt,i,i,i,i,nt,nt,nt,
O=C(O)c1ccc(/C=N/NC(=O)c2cc(-c3ccc4c5c(cccc35)CC4)n[nH]2)cc1,?,?,?,?,28µM,25µM,60,38,Pol kappa inh-2=12
